{"source": "PubChem BioAssay (NCATS)", "note": "Inconclusive results are not listed. A number with no mark means an inactive call. The source made the active and inactive calls. Calls follow the shape of the dose curve; as a rule, active = well fitted inhibition curve with a large enough effect; inconclusive = small, poorly fitted or top-dose-only effect; inactive = no such curve, though single readings can be large or run the other way. Potency is read from the fitted curve at half-maximal effect."}
{"tested_on": "Zika virus NS2B-NS3 protease (linked)", "assay": "384 well plate NINDS AMC confirmatory qHTS for Zika virus inhibitors (AID 1347163); also: nearly all actives have a fitted effect of over 50% in size;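 as to activity change, negative = inhibition: fluorescence of AMC released from Ac-VKTGKR-AMC peptide cleaved by the protease; top concentration of the series differs between compounds; 0% = no-inhibitor control and -100% = no-enzyme control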", "details": "Recombinant NS2B-NS3 protease, Ac-VKTGKR-AMC fluorescence; series mostly up to 100 µM; activity change, negative = inhibition: at the top concentration", "excerpt": "Description: Assay Submitters (PI): Avindra Nath, Ph.D., National Institute of Neurological Disorders and Stroke (NINDS), Bethesda, MD Radhakrishnan Padmanabhan, Ph.D., Georgetown University (GU), Washington D.C. Zika Virus causes congenital defects, including microcephaly and is associated with Guillain-Barre syndrome, eningoencephalitis and myelitis in infected adult. […] Using a target-based approach, we hope to establish a screening paradigm to uncover novel, cell-active NS2B-NS3 protease (Zika Virus) specific inhibitors from NCATS' collection of small molecules using qHTS. […] Four assay panel was created to identify potential Zika Virus inhibitors. Namely, (1) GU unlinked NS2B-NS3 AMC tagged protease qHTS, (2) GU unlinked NS2B-NS3 Rhodamine tagged protease qHTS, (3) NINDS linked NS2B-NS3 AMC tagged protease qHTS, (4) NINDS linked NS2B-NS3 Rhodamine tagged protease qHTS. Active compounds are validated using a secondary assay in 384 well plate format. Early Translation Branch (ETB) National Center for Advancing Translational Sciences (NCATS), Rockville, MD National Institute of Health (NIH), Bethesda, Maryland\n384-well NINDS AMC Assay The protease was diluted to 7.5 nM, 40.9 nM, or 82 nM in assay buffer and dispensed into a 96-well PCR plate (Applied Biosystems); 20 or 22 microL was transferred to a black 384-well assay plate (final protease concentration of 5 nM, 30 nM, or 60 nM, respectively). Compounds (3 microL, 1 microM - 10 mM, DMSO) were diluted and transferred to the assay plate (final concentrations ranged from 100 nM to 1 mM). Compounds were incubated with protease for ~15 minutes. The substrate, Ac-VKTGKR-AMC (Genscript), was dissolved in DMSO to a concentration of 6 mM and further diluted into assay buffer to a working concentration of 180 microM, then dispensed into a 384-well preparation plate (Eppendorf). A multichannel repeat pipettor was used to add 3 or 5 microL of substrate to the assay plate to give a final concentration of 30 microM. The plate was incubated in the dark at room temperature. After 25 minutes, the fluorescence intensity (excitation: 355 nm, emission: 460 nm) was measured and normalized to no-enzyme and no-inhibitor controls. Aprotinin39 (VWR) was used as an intraplate control."}
{"molecule": "O=C1NC(=O)c2cc(Nc3ccccc3)c(Nc3ccccc3)cc21", "Potency": "12.6 µM (active)"}
{"molecule": "O=C1Nc2ccc(I)cc2/C1=C/c1cc(Br)c(O)c(Br)c1", "Potency": "89.1 µM (active)"}
{"molecule": "Cc1nc(N=Nc2cc(S(=O)(=O)O)c3cc([N+](=O)[O-])cc(S(=O)(=O)O)c3c2)c(COP(=O)(O)O)c(C=O)c1O", "Potency": "31.6 µM (active)"}
{"molecule": "Nc1nc2ccc(Cl)cc2c2nc(-c3ccco3)nn12", "activity change, negative = inhibition": "-23.2% [at 316 µM]"}
{"molecule": "CCCc1c(OCCCOc2ccc(OCC(=O)O)cc2)ccc(C(C)=O)c1O", "Potency": "355 µM (active)"}
{"molecule": "O=C(O)c1ccccc1Nc1cccc(OCc2ccc3ccccc3n2)c1", "Potency": "158 µM (active)"}
{"molecule": "C/C(=C\\c1ccc(C(=O)O)cc1)c1ccc2c(c1)C(C)(C)CCC2(C)C", "activity change, negative = inhibition": "5090%"}
{"molecule": "Cc1nc(N=Nc2ccc(S(=O)(=O)O)cc2S(=O)(=O)O)c(COP(=O)(O)O)c(C=O)c1O", "Potency": "39.8 µM (active)"}
{"molecule": "CCCCCCCC/C=C\\CCCCCCCC(=O)NCCc1ccc(O)c(O)c1", "Potency": "1.12 µM (active)"}
{"molecule": "COc1cc(/C=C(\\C#N)C(=O)Nc2nnc(C(F)(F)F)s2)ccc1OCc1ccc(C(F)(F)F)cc1C(F)(F)F", "Potency": "inactive"}
